PubChem BioAssay (Tox21)
Results filed as inconclusive are left out. Calls of active or inactive are those of the source. Unless noted, the call rests on the fitted dose curve.

Tests used:
[1] = Nuclear factor erythroid 2-related factor 2/antioxidant responsive element (Nrf2/ARE) small molecule agonists: qHTS cell viability counter screen in human keratinocytes (AID 1919968; active means well fitted curve in the direction sought with a large enough effect in the repeat runs; an effect the other way counts as inactive or inconclusive; further: nearly all actives have a fitted effect of over 55% in size)
Method in brief: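 CellTiter-Fluor fluorescence, read 1 h after reagent, gave viability in the same wells as the ARE-luciferase assay. KeratinoSens cells (1,500/well) had 23 h compound exposure at 37 C/5% CO2 following 5 h plating.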

[2] = Nuclear factor erythroid 2-related factor 2/antioxidant responsive element (Nrf2/ARE) small molecule agonists: luciferase reporter gene qHTS assay in human keratinocytes (AID 1919969); further: nearly all actives have a fitted effect of over 35% in size
[3] = biological target: Gonadotropin-releasing hormone receptor (Homo sapiens) (UniProt P30968); test: Human gonadotropin-releasing hormone receptor (GnRHR) small molecule agonists, calcium flux assay in GnRHR-HEK293 cells (AID 1920063); further: nearly all actives have a fitted effect of over 35% in size
Chain of Gonadotropin-releasing hormone receptor (Homo sapiens) (P30968 whole entry, looked up): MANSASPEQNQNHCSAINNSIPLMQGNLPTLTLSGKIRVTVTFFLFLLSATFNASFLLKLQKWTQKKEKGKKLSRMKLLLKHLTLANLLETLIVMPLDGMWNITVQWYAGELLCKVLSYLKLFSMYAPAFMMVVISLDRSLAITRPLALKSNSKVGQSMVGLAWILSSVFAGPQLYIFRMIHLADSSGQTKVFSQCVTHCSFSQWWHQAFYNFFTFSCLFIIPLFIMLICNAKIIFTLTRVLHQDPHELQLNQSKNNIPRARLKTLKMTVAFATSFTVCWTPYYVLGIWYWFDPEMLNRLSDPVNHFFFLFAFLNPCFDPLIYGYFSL
Method in brief: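 Agonist mode: compounds at 15 concentrations, in triplicate, went onto calcium dye-loaded GnRHR-HEK293 cells. Intracellular calcium was then followed as 480/540 nm fluorescence at 1 s intervals over 3 min.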

[4] = biological target: KiSS-1 receptor (Homo sapiens) (UniProt Q969F8); test: Human kisspeptin (KISS1R) small molecule agonists, calcium flux assay in KISS1R-HEK293 cells (AID 1920064; active means well fitted curve in the direction sought with a large enough effect in the repeat runs; an effect the other way counts as inactive or inconclusive)
Chain of KiSS-1 receptor (Homo sapiens) (Q969F8 whole entry, looked up): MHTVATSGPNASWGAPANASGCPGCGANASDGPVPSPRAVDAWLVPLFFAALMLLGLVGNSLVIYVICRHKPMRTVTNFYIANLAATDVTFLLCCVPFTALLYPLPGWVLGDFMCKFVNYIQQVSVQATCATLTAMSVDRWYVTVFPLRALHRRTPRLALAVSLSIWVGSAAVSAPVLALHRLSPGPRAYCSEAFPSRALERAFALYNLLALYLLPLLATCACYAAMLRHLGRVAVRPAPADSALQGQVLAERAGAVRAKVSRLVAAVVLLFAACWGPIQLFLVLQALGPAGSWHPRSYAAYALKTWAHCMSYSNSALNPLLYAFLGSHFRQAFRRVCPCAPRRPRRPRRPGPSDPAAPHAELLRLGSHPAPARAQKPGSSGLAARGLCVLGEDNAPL
Method in brief: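 Agonist mode: intracellular calcium rise tracked at 1 s intervals over 3 min (480/540 nm) immediately after compound addition to dye-loaded KISS1R-HEK293 stable cells. Each compound tested at 15 concentrations in triplicate.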

[5] = G protein-coupled receptor (GPCR) small molecule agonists, calcium flux assay: HEK293 wild type cell line counter screen (AID 1920065)
Method in brief: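 Calcium flux counter screen: compound added in agonist mode at 15 concentrations in triplicate to dye-loaded parental HEK293 cells. Fluorescence (480/540) read kinetically for 3 min; ATP served as positive control.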

[6] = p53 small molecule agonists, cell-based qHTS assay with human liver microsomes (AID 1963577)
Method in brief: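 p53RE-bla cells, 4,000/well, compound added after 5 h, with human liver microsomes 0.5 mg/mL and NADPH 0.5 mg/mL final; 16 h at 37 C, then LiveBLAzer 2 h RT, fluorescence.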

[7] = p53 small molecule agonists, cell-based qHTS assay with rat liver microsomes (AID 1963578)
Method in brief: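 p53RE-bla cells, 4,000/well, pre-incubated 5 h, then given compounds plus rat liver microsomes (0.5 mg/mL final) and NADPH (0.5 mg/mL final). Incubation 16 h at 37 C; beta-lactamase reporter read by LiveBLAzer fluorescence after 2 h at room temperature.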

[8] = p53 small molecule agonists, cell-based qHTS assay with human liver microsomes: qHTS cell viability counter screen (AID 1963579); further: nearly all actives have a fitted effect of over 45% in size
Method in brief: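 p53RE-bla cells, 4,000/well, dosed 5 hours after plating, with human liver microsomes (0.5 mg/mL final) plus NADPH (0.5 mg/mL final), 16 hours at 37 C. Viability read as CellTiter-Glo luminescence after 30 min at room temperature.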

[9] = p53 small molecule agonists, cell-based qHTS assay with rat liver microsomes: qHTS cell viability counter screen (AID 1963580); further: nearly all actives have a fitted effect of over 45% in size
Method in brief: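 Rat liver microsome (0.5 mg/mL final) and NADPH (0.5 mg/mL final) co-incubation with compounds for 16 h at 37 C on HCT-116 p53RE-bla cells; cytotoxicity taken from intracellular ATP luminescence.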

[10] = p53 small molecule agonists, cell-based qHTS assay: qHTS cell viability counter screen (AID 1963581); further: nearly all actives have a fitted effect of over 45% in size
Method in brief: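 Counter screen read by CellTiter-Glo luminescence (ATP content, 30 min at room temperature), run in the same wells as the beta-lactamase reporter read. HCT-116 p53RE-bla cells saw compounds for 16 h at 37 C.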

[11] = p53 small molecule agonists, cell-based qHTS assay (AID 1963582; active means well fitted activation curve with a large enough effect in the signal ratio in the repeat runs, not every such curve was filed as active; the % refers to the signal ratio)
Method in brief: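 Read-out is beta-lactamase FRET fluorescence after 2 h at room temperature with LiveBLAzer B/G substrate. p53 response element-bla cells were treated 16 h at 37 C with compounds in DMSO, added 5 h after seeding.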

[12] = biological target: 5-hydroxytryptamine receptor 2A (Homo sapiens) (UniProt P28223); test: 5-hydroxytryptamine receptor 2A (HTR2A) small molecule antagonists, cell-based qHTS assay (AID 1963586); further: nearly all actives have a fitted effect of over 45% in size
Chain of 5-hydroxytryptamine receptor 2A (Homo sapiens) (P28223 whole entry, looked up): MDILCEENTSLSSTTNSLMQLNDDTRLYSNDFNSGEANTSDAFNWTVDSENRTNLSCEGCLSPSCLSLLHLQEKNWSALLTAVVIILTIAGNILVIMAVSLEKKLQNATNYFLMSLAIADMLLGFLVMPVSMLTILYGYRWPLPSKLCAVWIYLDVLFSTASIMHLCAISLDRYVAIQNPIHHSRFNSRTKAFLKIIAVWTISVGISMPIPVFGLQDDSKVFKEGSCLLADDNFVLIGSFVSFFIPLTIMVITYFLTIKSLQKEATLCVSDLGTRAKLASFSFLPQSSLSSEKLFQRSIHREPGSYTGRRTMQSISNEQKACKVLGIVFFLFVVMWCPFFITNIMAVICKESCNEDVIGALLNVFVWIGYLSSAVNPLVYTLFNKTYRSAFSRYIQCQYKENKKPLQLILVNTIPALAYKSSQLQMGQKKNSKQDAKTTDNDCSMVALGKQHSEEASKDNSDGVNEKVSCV
Method in brief: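 CHO cells stably expressing human HTR2A were plated for 18 h at 37 C, then loaded with calcium dye for 1 h. Compounds were preincubated 5 min at room temperature before DOI (4 nM solution) was added. Kinetic fluorescence was read for 3 min.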

[13] = biological target: 5-hydroxytryptamine receptor 2A (Homo sapiens) (UniProt P28223); test: 5-hydroxytryptamine receptor 2A (HTR2A) small molecule agonists, cell-based qHTS assay (AID 1963587); further: nearly all actives have a fitted effect of over 30% in size
Method in brief: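 Kinetic calcium-flux fluorescence (2 min, 1 sec intervals) after compound addition in agonist mode. HTR2A-CHO cells were cultured 18 h, then dye-loaded 1 h at 37 C.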

[14] = biological target: Muscarinic acetylcholine receptor M1 (Homo sapiens) (UniProt P11229); test: Cholinergic receptor muscarinic 1 (CHRM1) small molecule antagonists, cell-based qHTS assay (AID 1963588); further: nearly all actives have a fitted effect of over 40% in size
Chain of Muscarinic acetylcholine receptor M1 (Homo sapiens) (P11229 whole entry, looked up): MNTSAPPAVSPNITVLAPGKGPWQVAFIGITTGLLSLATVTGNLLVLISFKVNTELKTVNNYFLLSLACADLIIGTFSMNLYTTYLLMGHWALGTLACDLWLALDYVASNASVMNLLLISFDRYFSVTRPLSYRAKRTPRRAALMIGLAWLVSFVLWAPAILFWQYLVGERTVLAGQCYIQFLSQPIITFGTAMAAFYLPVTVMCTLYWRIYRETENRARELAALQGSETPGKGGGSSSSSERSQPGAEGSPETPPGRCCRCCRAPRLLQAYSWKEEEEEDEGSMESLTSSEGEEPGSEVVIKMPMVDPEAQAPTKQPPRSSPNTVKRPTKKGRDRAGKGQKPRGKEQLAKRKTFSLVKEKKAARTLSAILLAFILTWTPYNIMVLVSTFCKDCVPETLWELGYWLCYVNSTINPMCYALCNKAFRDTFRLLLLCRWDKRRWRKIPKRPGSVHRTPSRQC
Method in brief: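 Compounds were tested at 15 concentrations in three independent runs. Dye-loaded CHRM1-CHO cells were exposed 5 min at room temperature before stimulation by acetylcholine added at 50nM. Intracellular calcium was read kinetically on FDSS for 3 min.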

[15] = biological target: Muscarinic acetylcholine receptor M1 (Homo sapiens) (UniProt P11229); test: Cholinergic receptor muscarinic 1 (CHRM1) small molecule agonists, cell-based qHTS assay (AID 1963589); further: nearly all actives have a fitted effect of over 35% in size
Method in brief: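 Agonist-mode calcium-flux screen: compounds at 15 concentrations, three independent runs, were pin-transferred onto dye-loaded human CHRM1-CHO cells. Fluorescence was then recorded kinetically every second over minutes.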

[16] = cAMP Responsive Elements (CRE) small molecule agonists, cell-based qHTS assay (AID 1963590)
Method in brief: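 Agonist mode: compound added to CRE-bla HEK 293T cells (2,000/well, 18 h after plating) for 3 h at 37 C/5% CO2. Reporter activity detected via FRET beta-lactamase substrate, 2 h room-temperature loading.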

[17] = cAMP Responsive Elements (CRE) small molecule antagonists, cell-based qHTS assay (AID 1963591; active means well fitted inhibition curve with a large enough effect in the signal ratio in the repeat runs, not every such curve was filed as active; the % refers to the signal ratio)
Method in brief: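 Antagonist mode: compounds are added alongside the adenylyl cyclase activator NKH477 (0.25 uM final) to CRE-bla HEK293T cells for 3 h. LiveBLAzer FRET substrate, 2 h at room temperature, reports bla expression.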

[18] = biological target: Beta-2 adrenergic receptor (Homo sapiens) (UniProt P07550); test: Adrenergic beta2 receptor (ADRB2) small molecule antagonists, cell-based qHTS assay (AID 1963592); further: series mostly up to about 92 µM; nearly all actives have a fitted effect of over 50% in size
Chain of Beta-2 adrenergic receptor (Homo sapiens) (P07550 whole entry, looked up): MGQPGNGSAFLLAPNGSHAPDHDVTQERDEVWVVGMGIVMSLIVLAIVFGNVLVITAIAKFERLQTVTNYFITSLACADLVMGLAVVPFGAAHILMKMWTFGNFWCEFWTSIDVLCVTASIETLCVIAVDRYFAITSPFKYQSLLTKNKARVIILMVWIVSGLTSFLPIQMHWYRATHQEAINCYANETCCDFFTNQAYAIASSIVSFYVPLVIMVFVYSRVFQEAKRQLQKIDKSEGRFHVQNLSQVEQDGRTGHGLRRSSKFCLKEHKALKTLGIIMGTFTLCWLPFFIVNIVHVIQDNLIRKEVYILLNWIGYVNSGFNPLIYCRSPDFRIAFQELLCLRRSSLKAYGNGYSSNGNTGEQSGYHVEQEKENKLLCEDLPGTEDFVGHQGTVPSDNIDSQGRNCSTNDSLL
Method in brief: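 Assay format: CHO-ADRB2 cells, 18-20hr seeding at 37C/5% CO2, then compound plus 1nM isoproterenol agonist mix for 0.5hr RT. Homogeneous time-resolved fluorescence cAMP detection after 1hr, expressed as 665/615 nm ratio.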

[19] = biological target: D(2) dopamine receptor (Homo sapiens) (UniProt P14416); test: Dopamine D2 receptor (DRD2) small molecule agonists, cell-based qHTS assay (AID 1963594); further: nearly all actives have a fitted effect of over 35% in size
Chain of D(2) dopamine receptor (Homo sapiens) (P14416 whole entry, looked up): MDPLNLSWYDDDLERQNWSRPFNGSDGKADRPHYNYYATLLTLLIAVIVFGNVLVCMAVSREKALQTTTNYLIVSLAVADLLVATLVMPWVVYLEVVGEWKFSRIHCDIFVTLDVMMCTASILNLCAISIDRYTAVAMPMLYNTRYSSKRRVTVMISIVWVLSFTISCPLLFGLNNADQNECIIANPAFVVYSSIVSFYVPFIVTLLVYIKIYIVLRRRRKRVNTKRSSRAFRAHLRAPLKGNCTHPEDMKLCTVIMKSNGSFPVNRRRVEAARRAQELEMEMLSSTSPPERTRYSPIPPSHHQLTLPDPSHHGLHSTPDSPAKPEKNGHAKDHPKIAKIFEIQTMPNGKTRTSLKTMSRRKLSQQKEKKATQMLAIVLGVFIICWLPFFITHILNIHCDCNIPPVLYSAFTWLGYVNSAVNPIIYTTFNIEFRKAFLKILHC
Method in brief: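 cAMP accumulation in DRD2-HEK293 cells measured by HTRF after 1 h detection; compounds added 10 min before NKH477 (200nM […]) forskolin-analogue stimulation, 30 min at room temperature, with Ro20-1724 present at 0.1 mM final.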

[20] = biological target: D(2) dopamine receptor (Homo sapiens) (UniProt P14416); test: Dopamine D2 receptor (DRD2) small molecule antagonists, cell-based qHTS assay (AID 1963595; active means well fitted inhibition curve with a large enough effect in the signal ratio in the repeat runs, with a control signal flat; the % refers to the signal ratio)
Method in brief: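 Stable D2 receptor HEK293 line, 24 h after seeding. Compound preincubated 10 min, then quinpirole (12 nM) with forskolin analogue NKH477 (200 nM), 30 min, room temperature. Detection by time-resolved FRET of cAMP.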

Measured: Potency

CCOC=C(C(=O)OCC)C(=O)OCC
inactive: all assays above

Cc1cc(C)c(N)c(Cl)c1
inactive: all assays above

COC(OC)OC
inactive: all assays above

O=C(O)/C=C/c1cnc[nH]1
inactive: all assays above

CC(=O)c1ccccc1O
inactive: all assays above
